# Compounds with a hit are over-represented: about 0.33% of the library has one in this group of screens.
# IDH1 R132H inh: blocks human mutant IDH1 R132H enzyme; O75874; IDH1-R132H enzyme, NADPH consumption, diaphorase/resazurin fluorescence; Potency, µM (highest dose often 76.6 µM), for the others: at the top dose activity change, negative = inhibition, hits mostly inhibitors; 390,000 compounds, 0.093% hits; note: potency is the fitted concentration of half-maximal effect; % is set by controls: 0 for no effect and ±100 for the full control effect; nearly all actives have a fitted effect of over 65% in size
#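 IDH1-R132H (0.5 ug/mL dispensed) in pH 7.5 Tris buffer was preincubated 30 min with compound, then given a substrate mix of 0.016 mM NADPH and 2 mM alpha-KG for 80 min at room temperature; remaining NADPH was read by diaphorase/resazurin fluorescence.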
# GLS inh: blocks human kidney-isoform glutaminase activity. Potency, µM (doses to about 45.5 µM), for inactives: top-dose activity change, negative = inhibition, usual class: inhibitors. 410,000 compounds, 0.21% hits. AID 624170. GLS enzymatic activity, qHTS titration; note: potency is the fitted concentration of half-maximal effect; % is set by controls: 0 for no effect and ±100 for the full control effect
# Target sequence (O94925 whole entry, looked up, canonical isoform): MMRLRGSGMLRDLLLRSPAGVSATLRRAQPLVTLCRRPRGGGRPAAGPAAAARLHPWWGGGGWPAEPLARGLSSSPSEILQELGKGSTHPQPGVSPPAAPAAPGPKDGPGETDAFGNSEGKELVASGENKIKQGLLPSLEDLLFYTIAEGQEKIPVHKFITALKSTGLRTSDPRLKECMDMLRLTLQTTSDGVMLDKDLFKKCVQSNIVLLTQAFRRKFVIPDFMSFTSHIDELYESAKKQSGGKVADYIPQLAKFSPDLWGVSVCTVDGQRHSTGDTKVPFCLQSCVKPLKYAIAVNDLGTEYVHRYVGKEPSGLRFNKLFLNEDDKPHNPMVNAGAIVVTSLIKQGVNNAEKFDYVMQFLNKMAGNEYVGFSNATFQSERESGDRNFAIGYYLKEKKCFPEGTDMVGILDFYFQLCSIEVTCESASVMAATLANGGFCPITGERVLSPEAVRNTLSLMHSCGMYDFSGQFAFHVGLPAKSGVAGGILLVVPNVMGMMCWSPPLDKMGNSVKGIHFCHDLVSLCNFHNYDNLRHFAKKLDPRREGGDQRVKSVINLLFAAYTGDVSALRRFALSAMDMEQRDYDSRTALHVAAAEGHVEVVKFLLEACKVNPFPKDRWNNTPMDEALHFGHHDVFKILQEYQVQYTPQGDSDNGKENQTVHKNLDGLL
#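 Assay buffer: 45 mM KH2PO4 pH 8.2, 0.02% Tween-20. hKGA acts on L-glutamine (1 mM solution added); product glutamate is reported by an oxidase/peroxidase Amplex Red coupling, with fluorescence taken at baseline and 30 min.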
# Pin1 inhibitor: inhibitors of human Pin1. Pin1 FP peptide displacement, HiFluor488, 10 min. Potency, µM (titrated, usually from 115 µM), without a hit: top-dose activity, negative = inhibition, hits mostly inhibitors. 390,000 compounds, 0.009% hits. Q13526; active = well fitted inhibition curve with a large enough effect in the polarisation, with a control signal flat, not every such curve was filed as active; inconclusive = small, poorly fitted or top-dose-only effect, or effect the other way, or a change in a side signal; inactive = no such curve, though single readings can be large or run the other way; the % refers to the polarisation; note: potency is the fitted concentration of half-maximal effect; % is set by controls: 0 for no effect and ±100 for the full control effect
# Tb PGK inh: T. brucei PGK inhibition | Potency, µM (top dose mostly 57.5 µM), without a hit: top-dose activity change, negative = inhibition, usual class: inhibitors | P07378 | AID 602233 | 380,000 compounds, 0.043% hits | PGK/GAPDH coupled, Kinase-Glo luminescence, 60 min; note: potency is the fitted concentration of half-maximal effect; % is set by controls: 0 for no effect and ±100 for the full control effect; nearly all actives have a fitted effect of over 60% in size
#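 Recombinant glycosomal PGK reaction used 1,3-bisphosphoglycerate generated in-well by GAPDH (100nM final) in 100mM TEA pH 7.6, 5mM MgCl2, 0.01% Tween-20. After 60 minutes at room temperature, ATP was read by Kinase-Glo Plus luminescence end-point.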
# IDH1 autofl: interferes with resorufin fluorescence in IDH1 counter-screen. shares compounds with IDH1 R132H inh. Resorufin detection reagent fluorescence interference, cell-free. inhibition of signal, % at 51.2 µM. 750 tested, under 10 active. AID 623980;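 note: 0% = wells with normal resorufin and full inhibition = wells lacking resorufin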
# IDH1 WT: inhibits human wild-type IDH1, mutant selectivity check; Potency, µM (doses to about 115 µM), for the others: top-dose activity change, negative = inhibition, hits mostly inhibitors; AID 623995; 750 compounds, 9% hits; WT IDH1 enzyme, NADPH diaphorase/resazurin fluorescence; shares compounds with IDH1 R132H inh;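 note: potency is the fitted concentration of half-maximal effect; 0% = full WT IDH1 enzyme control and full inhibition = no enzyme wells; nearly all actives have a fitted effect of over 55% in size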
# mIDH1 confirm: inhibits human mutant IDH1 enzyme in cherrypick confirmation; Potency, µM (titrated, usually from 76.6 µM), without a hit: top-dose activity change, negative = inhibition, usual class: inhibitors; IDH1 R132H enzyme, NADPH diaphorase/resazurin fluorescence; shares compounds with IDH1 R132H inh; 750 compounds, 83% hits; note: potency is the fitted concentration of half-maximal effect; nearly all actives have a fitted effect of over 50% in size
# GLS confirm: confirmation of human glutaminase inhibitors. shares compounds with GLS inh. biochemical glutaminase enzyme inhibition assay. Potency, µM (series often up to 46.1 µM), without a hit: at the highest dose activity change, negative = inhibition, usual class: inhibitors. 35 tested, under 10 active; calls by dose curve
# HRP GOx counter: coupled enzyme interference in glutaminase inhibitor counterscreen; 35 tested, under 10 active; activity change, negative = inhibition, % at 46.1 µM; shares compounds with GLS inh; HRP/glutamate oxidase coupled Amplex Red fluorescence counterscreen
# GLS HEK tox: reduces HEK-293 viability in glutaminase inhibitor counter-screen; shares compounds with GLS inh; HEK-293 viability, CellTiter-Glo luminescence, 24 h; activity change, negative = cytotoxicity, % at 46.1 µM; 35 tested, under 10 active; AID 624264
# Active calls of the source: *; i = inactive; ? = inconclusive; . = no result shown. Unless noted, calls come from the whole dose curve; as a rule, active = well fitted curve in the direction sought with a large enough effect; inconclusive = small, poorly fitted or top-dose-only effect, or another doubt; inactive = no such curve, though single readings can be large; an effect the other way counts as inactive or inconclusive.
SMILES,IDH1 R132H inh,GLS inh,Pin1 inhibitor,Tb PGK inh,IDH1 autofl,IDH1 WT,mIDH1 confirm,GLS confirm,HRP GOx counter,GLS HEK tox
CC1(C)SC2c3ccccc3C(=O)N2C1C(=O)O (stereo not given),5%,2%,-4%,3%,.,.,.,.,.,.
COC(=O)c1ccc(NC2(C#N)C(=O)Nc3ccccc32)cc1 (stereo not given),?,15%,?,i,-1,64%,45µM*,.,.,.
O=C(O)c1ccccc1NS(=O)(=O)c1cccc(-n2sc3ccccc3c2=O)c1,-11%,7.1µM*,5%,-3%,.,.,.,5.2µM*,11,8
Cc1ccc(N2C(=O)CCSC23C(=O)N(Cc2ccccc2)c2ccccc23)cc1F (stereo not given),22µM*,-10%,-2%,-3%,-7,-18%,25µM*,.,.,.
CCN(CC)c1ccc(N)cc1S(=O)(=O)Nc1ccc(OC)cc1,-5%,?,3%,-5%,.,.,.,-2%,?,8
COc1ccc(S(=O)(=O)Nc2c(O)ccc3ccccc23)cc1OC,26%,?,18%,-3%,.,.,.,-7%,?,-10
Cc1cc2c(s1)c1cnn(Cc3ccccc3F)c(=O)c1n2Cc1ccccc1F,.,.,1%,.,.,.,.,.,.,.
O=C(c1ccc2nc(-c3ccco3)c(-c3ccco3)nc2c1)N1CCN(c2ccccc2)CC1,0%,7%,?,-2%,.,.,.,.,.,.
COc1ccc(OC)c(S(=O)(=O)Nc2ccccc2O)c1,1%,10µM*,2%,-2%,.,.,.,?,?,-2
CC(C)N1[N]C(=C2C=c3cc(O)ccc3=N2)c2c(N)ncnc21,.,0%,.,.,.,.,.,.,.,.
COc1cc(F)cc(F)c1[S+](=O)([O-])N1CCN([S+](=O)([O-])c2ccc3c(c2)OCCO3)CC1,.,.,1%,.,.,.,.,.,.,.
COc1cccc(C2c3c(ncn(-c4cccc(F)c4)c3=N)Oc3ccc4ccccc4c32)c1 (stereo not given),.,.,9%,.,.,.,.,.,.,.
CCCOc1ccc(C2c3c(-c4ccccc4O)n[nH]c3C(=O)N2Cc2ccncc2)cc1OCC (stereo not given),?,2%,3%,i,-5,?,45µM*,.,.,.
COc1ccc(C2c3c(oc4ccccc4c3=O)C(=O)N2CCN2CCOCC2)cc1OC (stereo not given),-7%,-1%,-2%,-11%,.,.,.,.,.,.
CCO/C=C1\SC(=S)N(c2ccc(Cl)cc2)C1=O,-5%,2%,51%,0%,.,.,.,.,.,.
COc1ccc(-c2noc(CSc3nnc(C)n3-c3ccc(C)c(C)c3)n2)c(OC)c1,13%,1%,-3%,-5%,.,.,.,.,.,.
COc1ccc(-n2sc3ccccc3c2=O)cc1,-6%,?,.,-1%,.,.,.,.,.,.
COc1ccc(C2c3c(-c4ccc(F)cc4)n[nH]c3C(=O)N2c2ccccc2)cc1OC (stereo not given),3%,-5%,6%,0%,.,.,.,.,.,.
CCN(CC)c1ccc(N)cc1S(=O)(=O)Nc1ccccc1OC,3%,7.1µM*,5%,2%,.,.,.,-5%,?,3

# Assay outcomes as filed in PubChem.
